Experimental data: the supplement of paper PMC11732987, “Enantioselective OTUD7B fragment discovery through chemoproteomics screening and high-throughput optimisation” (Communications Chemistry, 2025)

Assays:
Assay in all cases: log2 ratio of Biotin-Ahx-Ub-VS probe labelling (fragment/DMSO); higher = less target engagement (more negative = stronger competition), active = hit call of the paper (q ≤ 0.05, log2 ratio ≤ -1)
Settings in all cases: compound concentration: 200 uM; treatment time: 3 h
[1] = biological target: USP34 (UniProt Q70CQ2)
Method in brief: (§1)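 The table lists average log2 ratios of fragment over vehicle, from an unpaired t-test on global-median-normalised Spectronaut label-free quantities. Proteins with ≥2 unique peptides were used. Samples were HEK293T lysate (495 µg) treated in triplicate with fragment at 200 µM or vehicle for 3 h, then with Biotin-Ahx-Ub-VS (0.5 µM final) for 1 h, with labelled DUBs NeutrAvidin-enriched and run by diaPASEF LC-MS/MS.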

[2] = biological target: T1, USP36 (UniProt Q9P275)
T1 sequence (whole entry): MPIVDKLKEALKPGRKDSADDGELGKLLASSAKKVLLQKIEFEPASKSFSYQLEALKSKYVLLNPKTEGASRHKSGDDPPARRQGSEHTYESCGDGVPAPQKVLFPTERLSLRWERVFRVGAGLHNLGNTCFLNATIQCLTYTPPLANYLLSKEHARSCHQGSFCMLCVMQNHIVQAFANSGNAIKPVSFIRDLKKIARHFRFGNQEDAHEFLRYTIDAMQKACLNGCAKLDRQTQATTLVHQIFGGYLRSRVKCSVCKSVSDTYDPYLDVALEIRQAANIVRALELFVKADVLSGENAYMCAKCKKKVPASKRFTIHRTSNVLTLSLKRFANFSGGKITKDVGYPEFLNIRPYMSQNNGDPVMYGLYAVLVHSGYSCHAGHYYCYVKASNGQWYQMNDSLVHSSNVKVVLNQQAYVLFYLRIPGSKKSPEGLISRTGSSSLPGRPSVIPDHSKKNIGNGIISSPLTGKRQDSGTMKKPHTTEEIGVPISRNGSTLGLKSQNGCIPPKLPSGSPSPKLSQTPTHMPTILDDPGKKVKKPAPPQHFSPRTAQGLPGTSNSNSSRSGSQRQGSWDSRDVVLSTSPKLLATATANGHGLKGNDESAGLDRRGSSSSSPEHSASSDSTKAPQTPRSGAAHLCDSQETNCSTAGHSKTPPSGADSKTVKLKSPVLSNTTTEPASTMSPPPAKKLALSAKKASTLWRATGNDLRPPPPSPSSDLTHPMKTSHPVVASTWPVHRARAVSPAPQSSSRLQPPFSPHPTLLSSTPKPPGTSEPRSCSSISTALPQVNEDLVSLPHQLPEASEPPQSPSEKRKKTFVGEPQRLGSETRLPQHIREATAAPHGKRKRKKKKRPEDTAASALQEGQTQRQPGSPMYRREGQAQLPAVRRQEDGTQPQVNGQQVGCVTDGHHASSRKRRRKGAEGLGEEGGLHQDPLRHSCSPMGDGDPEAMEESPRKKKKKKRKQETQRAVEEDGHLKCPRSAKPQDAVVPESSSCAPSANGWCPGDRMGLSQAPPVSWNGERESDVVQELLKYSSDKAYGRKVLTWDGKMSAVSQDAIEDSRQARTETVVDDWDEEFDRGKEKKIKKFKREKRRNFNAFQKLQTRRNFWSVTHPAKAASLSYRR
Method in brief: as §1

[3] = biological target: T2, USP38 (UniProt Q8NB14)
T2 sequence (whole entry): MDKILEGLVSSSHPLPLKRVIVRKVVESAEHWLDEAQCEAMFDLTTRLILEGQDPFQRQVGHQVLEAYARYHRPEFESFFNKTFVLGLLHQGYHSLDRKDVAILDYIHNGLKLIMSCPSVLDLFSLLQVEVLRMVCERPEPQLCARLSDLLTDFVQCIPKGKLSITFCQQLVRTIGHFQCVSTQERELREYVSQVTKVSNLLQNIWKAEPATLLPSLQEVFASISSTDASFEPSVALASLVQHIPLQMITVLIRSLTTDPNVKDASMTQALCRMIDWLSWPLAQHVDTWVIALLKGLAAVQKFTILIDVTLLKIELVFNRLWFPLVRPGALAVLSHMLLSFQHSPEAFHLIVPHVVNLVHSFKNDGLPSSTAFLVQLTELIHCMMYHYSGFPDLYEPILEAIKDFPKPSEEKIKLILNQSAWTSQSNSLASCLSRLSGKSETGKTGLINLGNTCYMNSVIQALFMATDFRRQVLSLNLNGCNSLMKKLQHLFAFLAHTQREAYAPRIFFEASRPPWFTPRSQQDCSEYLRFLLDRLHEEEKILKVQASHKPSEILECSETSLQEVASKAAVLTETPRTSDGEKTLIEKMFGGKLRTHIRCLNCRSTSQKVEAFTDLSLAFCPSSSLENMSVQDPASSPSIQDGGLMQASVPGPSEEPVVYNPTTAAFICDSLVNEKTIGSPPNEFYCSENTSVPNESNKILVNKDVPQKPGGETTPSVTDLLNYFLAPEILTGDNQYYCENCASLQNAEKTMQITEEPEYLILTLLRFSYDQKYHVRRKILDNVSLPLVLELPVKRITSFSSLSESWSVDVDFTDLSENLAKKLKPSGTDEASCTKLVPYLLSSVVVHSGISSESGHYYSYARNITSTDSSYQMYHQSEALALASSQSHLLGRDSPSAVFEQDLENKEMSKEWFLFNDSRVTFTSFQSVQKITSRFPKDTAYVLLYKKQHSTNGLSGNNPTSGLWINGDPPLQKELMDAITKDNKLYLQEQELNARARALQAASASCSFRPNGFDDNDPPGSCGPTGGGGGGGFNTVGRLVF
Method in brief: as §1

[4] = biological target: T3, USP39 (UniProt Q53GS9)
T3 sequence (whole entry): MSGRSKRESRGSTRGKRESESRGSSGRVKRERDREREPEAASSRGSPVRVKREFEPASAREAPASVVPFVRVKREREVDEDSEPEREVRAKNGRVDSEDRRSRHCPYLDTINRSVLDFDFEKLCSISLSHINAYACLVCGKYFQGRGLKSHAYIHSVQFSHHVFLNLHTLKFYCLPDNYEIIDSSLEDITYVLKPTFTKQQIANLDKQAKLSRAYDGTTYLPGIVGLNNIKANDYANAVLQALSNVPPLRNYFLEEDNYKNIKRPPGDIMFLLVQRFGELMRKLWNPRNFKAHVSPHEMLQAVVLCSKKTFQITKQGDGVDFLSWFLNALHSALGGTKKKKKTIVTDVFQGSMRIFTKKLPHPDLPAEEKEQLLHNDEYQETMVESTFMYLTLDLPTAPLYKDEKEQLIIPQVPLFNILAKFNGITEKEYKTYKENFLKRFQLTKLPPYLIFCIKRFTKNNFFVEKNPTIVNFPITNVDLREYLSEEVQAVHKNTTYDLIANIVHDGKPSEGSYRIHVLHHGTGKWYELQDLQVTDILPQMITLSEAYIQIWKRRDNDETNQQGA
Method in brief: as §1

[5] = biological target: T4, USP4 (UniProt Q13107)
T4 sequence (whole entry): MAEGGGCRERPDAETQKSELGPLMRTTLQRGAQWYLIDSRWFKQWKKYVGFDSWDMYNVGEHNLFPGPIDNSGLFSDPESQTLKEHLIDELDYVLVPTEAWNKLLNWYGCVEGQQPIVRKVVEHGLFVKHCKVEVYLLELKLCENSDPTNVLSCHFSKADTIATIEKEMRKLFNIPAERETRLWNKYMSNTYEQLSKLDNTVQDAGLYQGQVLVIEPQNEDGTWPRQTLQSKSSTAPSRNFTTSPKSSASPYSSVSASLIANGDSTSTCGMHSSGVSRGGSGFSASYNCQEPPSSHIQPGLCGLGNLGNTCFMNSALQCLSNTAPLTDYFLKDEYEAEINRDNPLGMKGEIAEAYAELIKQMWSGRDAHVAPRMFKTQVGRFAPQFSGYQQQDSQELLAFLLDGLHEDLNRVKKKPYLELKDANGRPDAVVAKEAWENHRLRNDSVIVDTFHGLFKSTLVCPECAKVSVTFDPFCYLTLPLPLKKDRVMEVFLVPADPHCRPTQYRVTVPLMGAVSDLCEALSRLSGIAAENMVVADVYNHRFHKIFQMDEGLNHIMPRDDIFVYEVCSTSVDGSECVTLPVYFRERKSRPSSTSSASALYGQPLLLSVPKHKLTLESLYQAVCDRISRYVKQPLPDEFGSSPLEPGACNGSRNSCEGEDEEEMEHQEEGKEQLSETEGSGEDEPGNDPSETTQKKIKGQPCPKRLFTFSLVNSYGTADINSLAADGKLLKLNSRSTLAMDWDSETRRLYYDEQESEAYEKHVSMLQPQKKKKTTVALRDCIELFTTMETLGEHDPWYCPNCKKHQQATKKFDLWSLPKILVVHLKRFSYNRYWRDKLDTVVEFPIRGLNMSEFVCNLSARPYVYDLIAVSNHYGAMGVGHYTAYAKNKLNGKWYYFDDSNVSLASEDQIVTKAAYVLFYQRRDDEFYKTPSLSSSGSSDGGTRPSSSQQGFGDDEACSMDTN
Method in brief: as §1

Measured: log2 ratio of Biotin-Ahx-Ub-VS probe labelling

Sequence of USP34 (Q70CQ2 whole entry, the tested form may be a part): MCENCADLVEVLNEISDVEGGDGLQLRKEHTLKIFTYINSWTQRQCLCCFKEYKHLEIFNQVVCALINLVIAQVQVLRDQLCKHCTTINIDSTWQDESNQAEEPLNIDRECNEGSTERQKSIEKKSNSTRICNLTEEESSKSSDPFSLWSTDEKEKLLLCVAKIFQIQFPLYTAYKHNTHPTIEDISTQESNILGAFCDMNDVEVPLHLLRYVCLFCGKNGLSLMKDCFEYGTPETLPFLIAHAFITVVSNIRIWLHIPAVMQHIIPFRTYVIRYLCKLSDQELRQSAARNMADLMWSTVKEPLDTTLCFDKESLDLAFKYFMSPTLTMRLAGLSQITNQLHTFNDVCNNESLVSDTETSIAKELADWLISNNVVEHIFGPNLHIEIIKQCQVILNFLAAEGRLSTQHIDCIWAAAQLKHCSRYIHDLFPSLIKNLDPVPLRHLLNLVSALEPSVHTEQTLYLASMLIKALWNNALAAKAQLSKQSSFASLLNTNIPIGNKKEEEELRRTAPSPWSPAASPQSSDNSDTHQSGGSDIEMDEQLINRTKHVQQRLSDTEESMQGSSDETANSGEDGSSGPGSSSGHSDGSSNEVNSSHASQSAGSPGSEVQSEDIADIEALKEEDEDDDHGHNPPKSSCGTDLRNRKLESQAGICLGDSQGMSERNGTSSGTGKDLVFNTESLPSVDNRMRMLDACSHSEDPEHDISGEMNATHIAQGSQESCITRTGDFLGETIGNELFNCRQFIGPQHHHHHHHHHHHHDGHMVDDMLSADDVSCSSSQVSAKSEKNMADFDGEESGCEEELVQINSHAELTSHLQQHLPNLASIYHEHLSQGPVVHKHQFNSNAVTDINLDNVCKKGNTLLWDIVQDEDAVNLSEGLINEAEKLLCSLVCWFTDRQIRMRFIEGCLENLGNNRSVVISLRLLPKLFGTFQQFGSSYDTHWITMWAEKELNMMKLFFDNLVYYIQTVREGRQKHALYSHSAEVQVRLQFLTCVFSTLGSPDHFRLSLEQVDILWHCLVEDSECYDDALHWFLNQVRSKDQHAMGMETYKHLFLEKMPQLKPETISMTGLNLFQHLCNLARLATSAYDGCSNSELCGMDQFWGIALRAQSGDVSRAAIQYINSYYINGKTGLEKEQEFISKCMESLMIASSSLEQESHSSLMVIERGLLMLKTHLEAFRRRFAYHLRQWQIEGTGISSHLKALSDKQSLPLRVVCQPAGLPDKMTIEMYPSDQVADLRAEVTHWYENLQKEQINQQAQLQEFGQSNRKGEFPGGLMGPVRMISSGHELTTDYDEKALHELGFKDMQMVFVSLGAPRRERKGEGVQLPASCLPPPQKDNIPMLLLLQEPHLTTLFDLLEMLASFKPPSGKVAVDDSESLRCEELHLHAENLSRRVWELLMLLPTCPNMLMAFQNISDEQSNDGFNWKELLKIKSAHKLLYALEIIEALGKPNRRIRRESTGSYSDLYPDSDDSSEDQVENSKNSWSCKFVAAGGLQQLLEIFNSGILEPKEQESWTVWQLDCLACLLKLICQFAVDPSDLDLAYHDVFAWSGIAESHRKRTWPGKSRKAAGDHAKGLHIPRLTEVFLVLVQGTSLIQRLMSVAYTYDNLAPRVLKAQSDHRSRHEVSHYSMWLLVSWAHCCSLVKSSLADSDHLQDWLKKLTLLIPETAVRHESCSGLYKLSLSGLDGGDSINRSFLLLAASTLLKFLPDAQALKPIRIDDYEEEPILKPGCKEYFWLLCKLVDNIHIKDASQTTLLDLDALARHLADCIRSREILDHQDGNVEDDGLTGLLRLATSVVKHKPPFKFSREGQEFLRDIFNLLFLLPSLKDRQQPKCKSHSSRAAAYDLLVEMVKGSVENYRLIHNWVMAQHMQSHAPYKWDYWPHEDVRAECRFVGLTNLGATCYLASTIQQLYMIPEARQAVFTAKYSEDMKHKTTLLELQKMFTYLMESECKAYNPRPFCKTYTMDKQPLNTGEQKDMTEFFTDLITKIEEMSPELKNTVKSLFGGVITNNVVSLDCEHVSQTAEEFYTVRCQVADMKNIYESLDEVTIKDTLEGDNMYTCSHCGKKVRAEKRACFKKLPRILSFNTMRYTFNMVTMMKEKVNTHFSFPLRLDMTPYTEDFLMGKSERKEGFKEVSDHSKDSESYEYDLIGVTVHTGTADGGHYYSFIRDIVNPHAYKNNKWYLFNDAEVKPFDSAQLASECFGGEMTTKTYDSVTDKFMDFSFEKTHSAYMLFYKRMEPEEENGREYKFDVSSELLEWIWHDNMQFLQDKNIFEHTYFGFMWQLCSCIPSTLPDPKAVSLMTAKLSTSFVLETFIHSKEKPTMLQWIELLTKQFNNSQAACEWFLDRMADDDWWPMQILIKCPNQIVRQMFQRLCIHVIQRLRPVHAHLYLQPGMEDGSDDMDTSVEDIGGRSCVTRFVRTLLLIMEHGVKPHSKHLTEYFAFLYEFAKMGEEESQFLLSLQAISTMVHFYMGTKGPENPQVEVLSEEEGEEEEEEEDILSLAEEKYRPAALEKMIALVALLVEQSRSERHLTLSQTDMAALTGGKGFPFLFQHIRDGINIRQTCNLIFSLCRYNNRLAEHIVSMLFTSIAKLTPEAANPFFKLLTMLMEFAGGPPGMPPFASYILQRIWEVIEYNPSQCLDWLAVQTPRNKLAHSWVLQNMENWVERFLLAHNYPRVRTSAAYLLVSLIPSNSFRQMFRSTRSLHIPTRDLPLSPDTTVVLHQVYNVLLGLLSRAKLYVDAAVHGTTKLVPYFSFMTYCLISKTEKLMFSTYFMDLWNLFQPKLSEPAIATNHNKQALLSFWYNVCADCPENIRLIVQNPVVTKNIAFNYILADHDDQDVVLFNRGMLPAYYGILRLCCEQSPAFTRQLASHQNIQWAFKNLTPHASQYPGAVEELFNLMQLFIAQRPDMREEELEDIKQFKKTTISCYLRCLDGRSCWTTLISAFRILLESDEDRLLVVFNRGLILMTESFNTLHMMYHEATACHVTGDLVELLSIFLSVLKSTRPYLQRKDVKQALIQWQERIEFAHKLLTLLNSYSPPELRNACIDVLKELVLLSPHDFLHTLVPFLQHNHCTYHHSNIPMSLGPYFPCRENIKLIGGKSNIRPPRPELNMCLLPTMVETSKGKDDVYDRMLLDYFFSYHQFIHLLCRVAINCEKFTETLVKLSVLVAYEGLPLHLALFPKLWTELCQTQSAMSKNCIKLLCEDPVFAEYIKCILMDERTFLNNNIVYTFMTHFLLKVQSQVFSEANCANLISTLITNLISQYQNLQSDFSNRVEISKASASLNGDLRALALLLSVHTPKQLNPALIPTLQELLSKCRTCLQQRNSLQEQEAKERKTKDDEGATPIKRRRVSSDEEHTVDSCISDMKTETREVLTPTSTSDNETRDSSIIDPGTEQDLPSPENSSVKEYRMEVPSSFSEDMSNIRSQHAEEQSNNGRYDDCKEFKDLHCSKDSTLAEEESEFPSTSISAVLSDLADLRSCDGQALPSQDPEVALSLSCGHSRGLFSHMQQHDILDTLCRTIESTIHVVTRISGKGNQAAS

Cc1ccc(CC(NC(=O)CCl)c2ccccn2)cc1.Cl (stereo not given)
inactive: [1] -0.162 | [2] 0.13 | [3] -0.114 | [4] -0.181 | [5] 0.169
